# Test results taken from PubChem BioAssay.
# Activity calls are given as the source filed them.
# Assays:
# [1] = system: Plasmodium falciparum Sir2 (PF13_0152, Sir2A); assay: Plasmodium falciparum Sir2A binding compounds – biochemical, small-molecule microarray, 635 nm fluorescence, primary screen (AID 1098); conditions: fluorescence 635 nm, higher = more signal;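 note: score merges spot fluorescence intensity with its signal-to-noise ratio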
# [2] = probe aDKK1 binding to arrayed compounds – biochemical, biotinylated probe, 635/667 nm fluorescence, primary screen (AID 1099); conditions: small-molecule microarray, higher = more signal;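 note: score merges 667nm spot fluorescence with signal to noise across triplicate slides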
# [3] = probe aCHRDL2 binding to arrayed compounds – biochemical, biotinylated probe, 635/667 nm fluorescence, primary screen (AID 1100); conditions: small-molecule microarray, higher = more signal
# [4] = change in splice reporter luminescence, either direction, cell-based, HEK293, spliceosome inhibition project, primary screen (AID 1101); conditions: HEK293 splicing luciferase reporter, 24 h, higher = more signal, called active from +8 up or from −8 down;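 note: HEK293 cells carrying a splicing-competent luciferase reporter gene; test concentration not given here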
# [5] = target: Fibroblast growth factor 10 (Homo sapiens) (UniProt O15520); assay: compounds binding fibroblast growth factor 10 – biochemical, small-molecule microarray, 635 nm fluorescence, primary screen (AID 1102); conditions: FGF10 binding, fluorescence 635 nm, higher = more signal
# Fibroblast growth factor 10 (Homo sapiens), sequence (O15520 whole entry, looked up): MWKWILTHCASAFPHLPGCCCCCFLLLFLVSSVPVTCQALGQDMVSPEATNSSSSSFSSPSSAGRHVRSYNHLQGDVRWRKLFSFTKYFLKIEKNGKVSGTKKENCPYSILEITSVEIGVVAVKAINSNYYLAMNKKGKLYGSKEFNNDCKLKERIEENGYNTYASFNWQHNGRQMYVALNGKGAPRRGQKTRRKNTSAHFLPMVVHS
# [6] = system: glycogen synthase kinase-3 (GSK3A per assay name; protocol says GSK3B); assay: compounds binding glycogen synthase kinase-3 – biochemical, small-molecule microarray, 635 nm fluorescence, GSK3A, primary screen (AID 1103); conditions: fluorescence 635 nm, higher = more signal; note: the record names both GSK3A and GSK3B
# [7] = target: Epidermal growth factor receptor (Homo sapiens) (UniProt P00533); assay: compounds binding epidermal growth factor receptor – biochemical, small-molecule microarray, 635 nm fluorescence, primary screen (AID 1104); conditions: EGFR binding, higher = more signal;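 note: score merges 667 nm emission intensity with spot signal to noise over triplicate slides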
# Epidermal growth factor receptor (Homo sapiens), sequence (P00533 whole entry, looked up): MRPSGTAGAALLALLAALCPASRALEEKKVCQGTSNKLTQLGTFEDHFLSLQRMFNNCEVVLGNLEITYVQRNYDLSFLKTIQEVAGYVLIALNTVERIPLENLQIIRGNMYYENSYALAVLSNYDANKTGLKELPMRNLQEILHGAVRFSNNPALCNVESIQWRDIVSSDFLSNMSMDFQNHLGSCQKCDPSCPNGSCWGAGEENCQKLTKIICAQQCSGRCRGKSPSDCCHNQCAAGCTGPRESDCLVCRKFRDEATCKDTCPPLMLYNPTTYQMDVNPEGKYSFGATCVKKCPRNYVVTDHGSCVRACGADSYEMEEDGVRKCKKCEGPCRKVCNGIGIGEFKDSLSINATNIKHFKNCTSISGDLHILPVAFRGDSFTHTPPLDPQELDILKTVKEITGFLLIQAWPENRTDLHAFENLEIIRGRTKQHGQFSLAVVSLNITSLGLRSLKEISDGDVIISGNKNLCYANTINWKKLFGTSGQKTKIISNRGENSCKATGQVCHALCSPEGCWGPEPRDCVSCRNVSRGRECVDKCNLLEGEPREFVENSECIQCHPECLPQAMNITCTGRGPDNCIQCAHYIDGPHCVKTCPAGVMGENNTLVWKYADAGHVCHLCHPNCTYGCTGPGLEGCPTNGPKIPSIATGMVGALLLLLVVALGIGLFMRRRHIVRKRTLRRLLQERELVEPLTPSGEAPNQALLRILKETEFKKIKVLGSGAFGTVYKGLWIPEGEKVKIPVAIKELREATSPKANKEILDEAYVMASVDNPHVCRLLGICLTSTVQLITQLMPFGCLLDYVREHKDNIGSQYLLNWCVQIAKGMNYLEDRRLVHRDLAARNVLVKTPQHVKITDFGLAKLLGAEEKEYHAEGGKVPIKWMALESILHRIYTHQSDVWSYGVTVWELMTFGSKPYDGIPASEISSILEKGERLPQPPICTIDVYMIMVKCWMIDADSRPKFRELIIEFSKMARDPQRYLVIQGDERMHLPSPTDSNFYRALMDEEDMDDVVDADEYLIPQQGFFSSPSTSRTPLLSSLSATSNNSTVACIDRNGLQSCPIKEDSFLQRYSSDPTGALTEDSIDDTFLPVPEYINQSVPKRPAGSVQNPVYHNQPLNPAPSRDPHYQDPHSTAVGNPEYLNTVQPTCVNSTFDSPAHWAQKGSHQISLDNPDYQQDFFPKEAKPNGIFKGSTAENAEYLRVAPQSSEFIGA
# [8] = target: Follistatin-related protein 3 (Homo sapiens) (UniProt O95633); assay: compounds binding follistatin-related protein 3 – biochemical, small-molecule microarray, 635 nm fluorescence, primary screen (AID 1105); conditions: FSTL3 binding, higher = more signal;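 note: score merges emission near 667 nm and signal to noise per printed spot across three slides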
# Follistatin-related protein 3 (Homo sapiens), sequence (O95633 whole entry, looked up): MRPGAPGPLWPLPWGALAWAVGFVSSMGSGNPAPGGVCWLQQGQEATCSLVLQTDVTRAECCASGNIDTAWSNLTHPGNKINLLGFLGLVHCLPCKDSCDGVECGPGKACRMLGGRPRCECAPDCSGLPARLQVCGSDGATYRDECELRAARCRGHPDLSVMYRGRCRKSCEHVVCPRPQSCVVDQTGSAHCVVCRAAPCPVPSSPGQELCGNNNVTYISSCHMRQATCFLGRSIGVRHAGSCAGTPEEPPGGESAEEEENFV
# [9] = target: Dickkopf-related protein 1 (Homo sapiens) (UniProt O94907); assay: small molecules binding DKK1 protein – biochemical, small-molecule microarray, 635 nm fluorescence scan, primary screen (AID 1106); conditions: higher = more signal;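 note: score merges emission near 667 nm with signal to noise over three replicate slides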
# Dickkopf-related protein 1 (Homo sapiens), sequence (O94907 whole entry, looked up): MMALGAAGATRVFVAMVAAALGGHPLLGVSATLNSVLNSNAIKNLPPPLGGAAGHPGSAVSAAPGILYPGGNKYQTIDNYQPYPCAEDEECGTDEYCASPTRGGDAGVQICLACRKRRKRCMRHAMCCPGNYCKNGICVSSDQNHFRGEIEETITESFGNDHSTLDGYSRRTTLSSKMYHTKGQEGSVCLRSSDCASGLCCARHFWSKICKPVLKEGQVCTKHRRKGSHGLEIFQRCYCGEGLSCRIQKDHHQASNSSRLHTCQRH
# [10] = system: Inhibin beta A chain (activin A); assay: small molecules binding activin A – biochemical, small-molecule microarray, 635 nm fluorescence scan, primary screen (AID 1107); conditions: INHBA, higher = more signal;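 note: mouse activin A protein probed at 4.33 µg/mL on printed slides; score merges bound-protein fluorescence near 667 nm with spot signal-to-noise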
# [11] = system: Human papillomavirus type 1a protein E7 (residues 44-93); assay: small molecules binding HPV E7 44-93 – biochemical, small-molecule microarray, residues 44-93, 635 nm fluorescence, primary screen (AID 1108); conditions: fluorescence 635 nm, higher = more signal;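 note: E7 fragment applied at 1 µg/mL in TBST for 1 h at 4 C; score combines spot fluorescence with its signal to noise ratio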
# [12] = hepatitis C replication reporter changes, two-sided – Huh7 cells, luciferase reporter, HCV replication inhibitor project, primary screen (AID 1109); conditions: Huh7 HCV replicon luciferase reporter, 48 h; higher = more signal;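 note: huh7 hepatoma cells harbouring a luciferase neomycin HCV replicon reporter; luciferase luminescence as measure of HCV replicon replication; test concentration not given here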
# [13] = target: Left-right determination factor 2 (Homo sapiens) (UniProt O00292); assay: small molecules binding LEFTY2 protein – biochemical, small-molecule microarray, 635 nm fluorescence scan, primary screen (AID 1110); conditions: higher = more signal
# Left-right determination factor 2 (Homo sapiens), sequence (O00292 whole entry, looked up): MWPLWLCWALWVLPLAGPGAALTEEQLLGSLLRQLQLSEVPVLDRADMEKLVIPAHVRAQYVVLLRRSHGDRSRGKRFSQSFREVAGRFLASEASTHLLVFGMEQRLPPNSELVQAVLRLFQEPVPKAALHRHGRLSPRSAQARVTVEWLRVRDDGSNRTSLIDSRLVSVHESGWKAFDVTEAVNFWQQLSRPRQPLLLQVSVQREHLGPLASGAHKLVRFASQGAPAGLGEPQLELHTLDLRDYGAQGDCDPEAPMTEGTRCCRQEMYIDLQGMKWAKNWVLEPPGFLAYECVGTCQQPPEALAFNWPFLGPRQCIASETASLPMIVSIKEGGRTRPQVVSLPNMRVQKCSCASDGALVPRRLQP
# [14] = target: Calmodulin-1 (Homo sapiens) (UniProt P0DP23); assay: small molecules binding calmodulin-1 with EGTA – biochemical, small-molecule microarray, Cy5-labelled CALM1, profiling panel (AID 1111); conditions: Cy5-CALM1 binding fluorescence, higher = more signal;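 note: labelled calmodulin applied in Tris saline Tween buffer holding calcium plus EGTA and DTT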
# [15] = target: Calmodulin-1 (Homo sapiens) (UniProt P0DP23); assay: small molecules binding Ca-loaded calmodulin-1 – biochemical, small-molecule microarray, Cy5-labelled CALM1, plus calcium, artefact control for SMM control-protein annotation, profiling panel (AID 1112); conditions: Cy5-CALM1 binding fluorescence, higher = more signal;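 note: score merges spot fluorescence with signal to noise from triplicate slides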
# [16] = probe aWnt5a binding to arrayed compounds – biochemical, biotinylated probe, 635/667 nm fluorescence, primary screen (AID 1113); conditions: small-molecule microarray, higher = more signal;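 note: score merges 667 nm fluorescence intensity with signal-to-noise per printed feature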
# [17] = probe aShh binding to arrayed compounds – biochemical, biotinylated probe, 635/667 nm fluorescence, primary screen (AID 1114); conditions: small-molecule microarray, higher = more signal;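 note: probe is biotin-labelled aShh protein from a stem cell growth factor screen; measures binding of labelled protein to compounds printed on the slide; score merges feature fluorescence at 667 nm with signal-to-noise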
# [18] = probe aNog binding to arrayed compounds – biochemical, biotinylated probe, 635/667 nm fluorescence, primary screen (AID 1115); conditions: small-molecule microarray, higher = more signal;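 note: probe is biotinylated aNog protein used at 0.15 µg/mL for 1 h at 4 C; z-score combines 667 nm fluorescence of each spot with its signal to noise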
# [19] = target: Torsin-1A-interacting protein 1 (Homo sapiens) (UniProt Q5JTV8); assay: compound microarray binding of lysate hLAP1 – cell lysate, small-molecule microarray, COS7 lysate, 635/667 nm fluorescence, primary screen (AID 1116); conditions: 635 nm fluorescence, higher = more signal
# Torsin-1A-interacting protein 1 (Homo sapiens), sequence (Q5JTV8 whole entry, looked up): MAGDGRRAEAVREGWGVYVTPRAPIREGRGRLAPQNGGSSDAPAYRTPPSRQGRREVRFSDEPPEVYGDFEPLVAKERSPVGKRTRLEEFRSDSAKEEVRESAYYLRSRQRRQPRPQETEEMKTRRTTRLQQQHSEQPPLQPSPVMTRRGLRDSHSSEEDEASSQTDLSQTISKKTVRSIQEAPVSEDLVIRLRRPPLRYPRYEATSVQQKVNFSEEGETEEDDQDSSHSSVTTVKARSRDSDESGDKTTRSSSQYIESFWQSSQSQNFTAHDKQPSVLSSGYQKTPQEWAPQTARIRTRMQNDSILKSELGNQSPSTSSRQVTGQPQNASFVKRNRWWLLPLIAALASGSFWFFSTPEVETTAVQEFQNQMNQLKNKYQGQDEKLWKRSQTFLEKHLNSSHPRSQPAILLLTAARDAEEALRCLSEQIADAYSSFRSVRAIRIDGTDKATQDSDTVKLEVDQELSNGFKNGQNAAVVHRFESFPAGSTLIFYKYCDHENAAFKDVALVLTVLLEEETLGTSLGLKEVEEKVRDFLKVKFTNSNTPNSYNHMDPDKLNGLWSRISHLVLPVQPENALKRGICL
# [20] = target: Alpha-bungarotoxin (Bungarus multicinctus) (UniProt P60615); assay: compounds binding labelled alpha-BTX control protein – biochemical, small-molecule microarray, Alexa647 label, 635/667 nm fluorescence, artefact control for SMM control protein annotation, profiling panel (AID 1117); conditions: alpha-BTX-A647 binding fluorescence, higher = more signal
# Alpha-bungarotoxin (Bungarus multicinctus), sequence (P60615 whole entry, looked up): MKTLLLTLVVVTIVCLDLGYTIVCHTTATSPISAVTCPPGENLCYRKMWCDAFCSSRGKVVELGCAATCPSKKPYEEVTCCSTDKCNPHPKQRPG
Structure (SMILES),composite z-score [1],composite z-score [2],composite z-score [3],z-score [4],composite z-score [5],composite z-score [6],composite z-score [7],composite z-score [8],composite z-score [9],composite z-score [10],composite z-score [11],z-score [12],composite z-score [13],composite z-score [14],composite z-score [15],composite z-score [16],composite z-score [17],composite z-score [18],composite z-score [19],composite z-score [20]
COCCCNC(=O)[C@@]1(C)c2ccccc2C(=O)N(Cc2cc(F)cc(C(F)(F)F)c2)[C@H]1c1ccc(CO)cc1,0.938,0.612,0.862,-0.112 (inactive),0.22,-0.611,-1.79,-1.69,-2.23,-0.39,-0.762,0.67,-1.88,-0.416,0.49,-0.178,-0.0769,-0.144,0.0999,-1.97
COCCCNC(=O)[C@@]1(Cc2ccccc2)N=C(c2ccc(OCCCO)cc2)O[C@H]1c1ccccc1N=[N+]=[N-],0.481,1.22,1.19,-1.3 (inactive),1.2,1.24,-0.176,0.176,0.101,1.31,0.175,-2.59,-0.151,1.05,0.945,0.115,1.02,0.805,0.948,1.35
COc1ccc(CCNC(=O)[C@@]2(Sc3ccc(C)cc3)CC(=O)N(Cc3ccccc3)[C@@H]2c2ccc(CO)cc2I)cc1,1.16,-0.0607,0.566,-1.24 (inactive),-0.553,-0.407,-0.46,0.149,0.0928,0.761,0.152,-2.18,-1.46,-0.615,-0.0032,-0.17,-0.596,0.0805,-0.72,0.672
CCN(CC)c1ccc(N2CC=CC34O[C@@H]5C=CCOC(=O)[C@@H]5[C@H]3C(=O)N(C(C)CO)[C@@H]4C2=O)cc1 (stereo not given in full),-0.928,0.0831,0.495,-0.405 (inactive),-0.749,-2.21,-1.5,-1.5,-1.01,0.509,-1.09,-0.533,-1.21,-1.1,-0.201,-0.154,-0.153,0.166,-0.438,0.0517
COCCOC(=O)N1C(=O)[C@@]2(c3cc(C#CC4(O)CCCCCC4)ccc31)[C@H](C(=O)NC[C@H](O)c1ccccc1)[C@H]1C(=O)O[C@H](c3ccccc3)[C@H](c3ccccc3)N1[C@@H]2c1ccccc1OCCO,1.27,0.145,0.348,-0.747 (inactive),1.15,1.31,0.479,1.33,0.95,0.158,0.726,-2.56,0.678,1.18,0.0465,-0.129,0.699,-0.0939,0.945,1.45
CO[C@H]1O[C@H](CO)[C@@H](OC(=O)Nc2ccccc2)[C@H](OC(=O)Nc2ccc3c(c2)OCO3)[C@H]1OC(=O)Nc1ccc2c(c1)OCO2,1.59,0.666,0.757,-0.618 (inactive),0.729,0.741,-0.242,0.292,0.0894,0.798,0.538,-1.04,0.452,1.65,-0.617,0.0973,0.0898,1.19,1.51,0.485
